Compound activity as filed in PubChem.
In the library only some 2.8% were active in any assay of this set; here they are far more common.
PP5 primary: PP5 phosphatase inhibitors, primary screen, biochemical, fluorescence. purified PP5c, OMFP substrate fluorescence. inhibition, % at 6.7 µM. 320,000 tested, 0.18% active. AID 1987, 2009. Serine/threonine-protein phosphatase 5 (Homo sapiens), P53041;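 active means inhibition above the campaign's mean inhibition across all tested compounds plus 3 SD, cut at about 9.5% in these data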
Granule exo inh: LAMP-1 surface exposure blockers, TALL-104 cells – cell-based, flow cytometry, MLPCN library, primary screen. TALL-104 LAMP-1 surface exposure; cells stimulated with thapsigargin and PMA. inhibition, % at 10 µM. 360,000 tested, 0.66% active. AID 651702, 2012;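 active means inhibition above about 55%, limit read from the data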
PP1 inh: PP1-alpha phosphatase inhibitors, primary screen, counter-screen for PP5 inhibitor project, biochemical, fluorescence, OMFP substrate, single point. Serine/threonine-protein phosphatase PP1-alpha catalytic subunit (Homo sapiens), P62136. purified PP1alpha. inhibition, % at 6.7 µM. 320,000 tested, 0.9% active. AID 2235, 2010;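 active means inhibition above the mean inhibition of all tested compounds plus 3 SD, computed separately for each screening campaign, cut at about 15% in these data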
IDE cell inh: human IDE inhibitors in live cells, primary screen, fluorescence polarization, HEK cells, FAbetaB substrate. FAbetaB cleavage. inhibition, % at 5.59 µM. 320,000 tested, 0.41% active. Insulin-degrading enzyme (Homo sapiens), P14735;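 active means percent inhibition above the average of all tested compounds plus 3 SD, set per screening campaign, cut at about 16% in these data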;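 further: IDE supplied by intact live HEK cells; FP after avidin binding of uncleaved biotin substrate so inhibition keeps polarization high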
Target sequence (P14735 whole entry, looked up): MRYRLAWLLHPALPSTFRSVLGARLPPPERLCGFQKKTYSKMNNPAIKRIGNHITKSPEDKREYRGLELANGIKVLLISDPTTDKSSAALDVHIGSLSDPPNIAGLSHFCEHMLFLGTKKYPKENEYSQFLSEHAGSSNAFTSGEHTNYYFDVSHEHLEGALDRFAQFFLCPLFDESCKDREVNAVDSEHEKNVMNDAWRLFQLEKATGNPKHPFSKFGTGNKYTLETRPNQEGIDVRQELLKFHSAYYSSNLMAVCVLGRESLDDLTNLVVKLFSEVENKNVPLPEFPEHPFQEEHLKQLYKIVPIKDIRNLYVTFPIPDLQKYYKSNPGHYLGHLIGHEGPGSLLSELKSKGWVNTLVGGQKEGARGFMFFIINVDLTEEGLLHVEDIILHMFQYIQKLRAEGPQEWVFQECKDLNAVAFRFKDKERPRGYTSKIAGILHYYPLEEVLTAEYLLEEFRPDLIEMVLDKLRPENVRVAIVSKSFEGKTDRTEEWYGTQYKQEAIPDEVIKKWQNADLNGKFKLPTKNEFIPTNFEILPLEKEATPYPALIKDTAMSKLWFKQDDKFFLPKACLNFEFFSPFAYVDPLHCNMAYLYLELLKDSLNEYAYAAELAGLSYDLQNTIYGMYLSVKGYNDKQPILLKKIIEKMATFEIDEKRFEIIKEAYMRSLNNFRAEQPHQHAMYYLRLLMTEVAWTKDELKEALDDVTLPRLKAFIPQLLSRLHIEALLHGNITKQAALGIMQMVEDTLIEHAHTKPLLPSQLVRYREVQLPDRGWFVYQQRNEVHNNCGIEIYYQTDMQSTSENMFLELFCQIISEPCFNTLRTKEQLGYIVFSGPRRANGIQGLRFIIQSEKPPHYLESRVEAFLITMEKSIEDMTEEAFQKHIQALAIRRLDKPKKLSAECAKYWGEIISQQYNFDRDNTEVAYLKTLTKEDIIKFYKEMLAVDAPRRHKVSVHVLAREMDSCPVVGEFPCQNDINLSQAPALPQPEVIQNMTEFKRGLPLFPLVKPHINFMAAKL
IDE cell activ: human IDE activators in live cells, primary screen, fluorescence polarization, HEK cells, FAbeta-B substrate. Insulin-degrading enzyme (Homo sapiens), P14735. activation, % at 5.96 µM. AID 493087, 2011. 340,000 tested, 0.073% active. FAbeta-B cleavage; 0% vehicle, 100% cell-free pure enzyme wells;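 active means activation above the mean of all tested compounds plus 3 SD, set per screening campaign, cut at about 17% in these data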
SKKanGAS inh: S. pyogenes SKKanGAS growth inhibitors in kanamycin, primary screen, streptokinase expression inhibitor project, SKKanGAS strain, BacTiter-Glo luminescence; 300,000 tested, 1.3% active; inhibition, % at 7.5 µM; AID 1662, 2009; 6 h;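 active means mean replicate score, as percent of positive control median, at least 50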;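 further: strain carries kanamycin resistance gene driven by streptokinase promoter and grows in 40 µg/ml kanamycin; loss of luminescence reflects streptokinase promoter inhibition or plain growth inhibition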
Large screens that a line does not name were inactive.

O=C(CCN1C(=O)/C(=C/c2ccccc2Cl)SC1=S)NNC(=O)c1cccnc1	none
COc1ccc(C2=NOC(CNC(N)=S)C2)cc1 (centres undefined)	SKKanGAS inh 51.2
Cc1c(N=O)c(-c2ccccc2)n(O)[n+]1[O-]	none (no result: PP5 primary, PP1 inh, IDE cell inh, IDE cell activ, SKKanGAS inh)
COc1ccc2cc([C@@H](C)C(=O)O)ccc2c1	none (no result: SKKanGAS inh)
Cc1cc(C)n(-c2nc(N(c3ccccc3)c3ccccc3)nc(-n3nc(C)cc3C)n2)n1	Granule exo inh 88.3, SKKanGAS inh 107.7
Oc1ccc(CN2CCN(c3ccccc3)CC2)c2cccnc12	SKKanGAS inh 55
C[C@H]1CN([C@@H](C)CO)C(=O)c2cc(-c3cccc(F)c3)cnc2O[C@H]1CN(C)C(=O)c1cnccn1	none (no result: PP5 primary, PP1 inh, IDE cell inh, IDE cell activ, SKKanGAS inh)
CC(C)(C)C1CCC2(CC1)C(C#N)=C(SCC(=O)Nc1ccccc1)NC(=O)C2C#N (centres undefined)	SKKanGAS inh 68.4
O=C(CCN1C(=O)/C(=C/c2ccccc2Cl)SC1=S)Nc1cccnc1	PP1 inh 15
CC(=C/c1ccc(C(C)C)cc1)/C=N/NC(=O)CSc1ccccn1	SKKanGAS inh 67.6
COC(=O)[C@]12CCCCC=C1N(CCC1=CCCCC1)C(=O)[C@H](CC(=O)N1CCN(C(=O)C3CC3)CC1)C2	none (no result: PP5 primary, PP1 inh, IDE cell inh, IDE cell activ, SKKanGAS inh)
CC(=O)C1=C(O)C(=O)N(c2ccc(Br)cc2)C1c1cccc(F)c1 (centres undefined)	PP1 inh 16
CCc1c(C)c(C#N)c2[nH]c3ccccc3n2c1=S	SKKanGAS inh 60
O=C(OCc1nnc(-c2cccs2)o1)C1=NN(c2ccccc2)C(=O)CC1	none (no result: SKKanGAS inh)
CCOc1cc(/C=N/NC(=O)Cn2nc([N+](=O)[O-])cc2C)cc(Br)c1OCc1ccccc1F	none
O=C(N/N=C/c1ccc([N+](=O)[O-])o1)c1ccc(NS(=O)(=O)c2cccs2)cc1	SKKanGAS inh 72.5
Cc1onc(-c2ccccc2Cl)c1C(=O)NCc1nnnn1-c1ccc(F)c(F)c1	none (no result: PP5 primary, PP1 inh, IDE cell inh, IDE cell activ, SKKanGAS inh)
CCCCN(C(=O)C1CC(=O)N(c2ccc(OC)cc2OC)C1)c1c(N)n(CC(C)C)c(=O)[nH]c1=O (centres undefined)	none
CCOC(=O)N1C/C(=C\c2ccccc2)C(=O)/C(=C/c2ccccc2)C1	none (no result: PP5 primary, PP1 inh, IDE cell inh)
CC[N+]1(CC(O)COC2CC(C)CC(C)(C)C2)CCOCC1 (centres undefined)	none
O=C(OCc1cccc(F)c1)c1ccc2c(=O)n3c(nc2c1)CCC3	none
Cc1csc(=O)n1CC(=O)OC(C)C(=O)Nc1ccc(N(C)C)cc1 (centres undefined)	none (no result: PP5 primary, PP1 inh, IDE cell inh, SKKanGAS inh)
C#CCOCCOCCOCCNc1nc(N2CCOCC2)nc(N2CCN(C(=O)[C@H](Cc3cc4ccccc4[nH]3)n3cc([C@@H](N)CC(C)C)nn3)CC2)n1	none
NC(=S)N=Nc1c(O)n(CCCl)c2ccc(Br)cc12	Granule exo inh 78.0
COc1ccc(/C=N/NC(=O)c2cc3c(OC)ccc(OC)c3[nH]2)cc1O	Granule exo inh 62.4
COCCCNC(=O)c1ccc2c(=O)n(Cc3ccc4c(c3)OCO4)c(=S)[nH]c2c1	PP1 inh 17
O=C(NCc1ccncc1)[C@@H]1CCCN1C(=O)[C@H]1CCCN1C(=O)c1c(F)cccc1F	none (no result: PP5 primary, PP1 inh, IDE cell inh, IDE cell activ, SKKanGAS inh)
CC(=O)c1c(C)n(-c2ccc(Cl)cc2)c2ccc(O)cc12	none
COc1ccc(C(=O)OCC(=O)c2ccc(S(=O)(=O)N3CCCCC3)cc2)c(OC)c1	none (no result: PP5 primary, PP1 inh, IDE cell inh, SKKanGAS inh)
O=c1cc(CSc2nc3ccccc3[nH]2)c2ccccc2[nH]1	none
CCCCC1CCC(c2nc(-c3ccccn3)no2)CC1 (centres undefined)	SKKanGAS inh 61.0
O=C(COc1ccc2ccccc2c1)Nc1cccc(C(=O)Nc2ccccc2C(=O)O)c1	SKKanGAS inh 55
Oc1cc2c(cc1O)[C@H]1c3ccc(O)c(O)c3OC[C@@]1(O)C2	none (no result: SKKanGAS inh)
CCN(CC)c1ccc(C=Nc2cccc(S(=O)(=O)N3CCOCC3)c2)c(O)c1	none (no result: PP5 primary, PP1 inh, SKKanGAS inh)
CCCCCC/C(=N/O)c1ccccn1	SKKanGAS inh 94.1
COc1cccc(/C=C2/SC(=S)N(CC(=O)NNC(=O)c3ccccc3O)C2=O)c1	SKKanGAS inh 98
C=C1C[C@H]2[C@@H]3CCc4cc(OC)ccc4[C@H]3CC[C@]12C	SKKanGAS inh 76.4
CCn1c2c(c3cc(Br)ccc31)CCC/C2=N\O	none
O=C(CSc1nnc(Nc2ccccc2)s1)NCC1CCCO1 (centres undefined)	none (no result: SKKanGAS inh)
O=C(CN1C(=O)/C(=C/c2ccc(Cl)cc2)SC1=S)NC1C=CS(=O)(=O)C1 (centres undefined)	none
N#CCC(=O)Nc1ccc(C(=O)OCC(=O)c2ccc3c(c2)NC(=O)CO3)cc1	PP1 inh 15.6 (no result: SKKanGAS inh)
COc1cc2nc(Nc3cccc(F)c3)nc(N)c2cc1OC	Granule exo inh 62
CC(CN1CCN(Cc2ccccc2)CC1)c1ccccc1 (centres undefined)	Granule exo inh 61
Cc1cc2oc3ccc(NCCCN4CCOCC4)cc3c(=O)c2cc1C	none
CSc1ccc(S(=O)(=O)NCc2ccc(Cl)cc2Cl)cc1	Granule exo inh 100.2
CN(C)CCCN(C(=O)CCc1ccccc1)c1nc2ccc(Br)cc2s1	IDE cell activ 28.6
Cc1cc(C)c2c(c1)NC(c1cc3c(cc1Br)OCO3)C1CC=CC21 (centres undefined)	SKKanGAS inh 51.1
Clc1ccc2c(N/N=C/c3cccc(Br)c3)ccnc2c1	Granule exo inh 73.9, SKKanGAS inh 82.4
CCC1CN(S(=O)(=O)c2cc(-c3cc(C)no3)ccc2OC)c2cc(C)ccc2O1 (centres undefined)	Granule exo inh 70
O=C(CCN1C(=O)/C(=C/c2ccc(Cl)cc2)SC1=S)Nc1cccc(C(=O)O)c1	none
Cc1ccc(C(=O)C2=C(O)C(=O)N(Cc3ccco3)C2c2cccc(Cl)c2)o1 (centres undefined)	PP1 inh 25
Cc1ccc(/C=C/C2=NN(Cc3ccc(Cl)c(Cl)c3)C(=O)CC2)cc1	SKKanGAS inh 54
CC(C)(C)OC(=O)C(C)(C)Sc1nnc(N)s1	none
Cc1ccc(C(NC(=O)NC(C)c2ccccc2)C(Cl)(Cl)Cl)cc1F (centres undefined)	SKKanGAS inh 57
CCOc1ccc(-c2nc(N)nc(C)c2-c2ccc(Cl)cc2)c(O)c1	none
CN1CC(=O)NC1=NC(=O)c1ccc(Cl)c(S(=O)(=O)N2CCCCCC2)c1	none
O=C(c1ccccc1)c1c2c(cc3sc4ccccc4[n+]13)-c1cccc3cccc-2c13	Granule exo inh 88 (no result: SKKanGAS inh)
COc1ccc(-c2cc([C@H]3[C@H]4C=CC[C@@H](C)[C@@H]4C(=O)N3Cc3ccccc3)ccc2F)cc1OC	none
O=C(Cc1ccc(S(=O)(=O)N2CCCC2)s1)Nc1nc2c(s1)CCCC2	SKKanGAS inh 62.3
Cc1cc(C)c(C(=O)CC(=O)c2ccccc2Cl)c(O)c1	SKKanGAS inh 83
CCOc1ccc(/C=C2/SC(=S)N(C(C(=O)O)c3ccccc3)C2=O)cc1OCC (centres undefined)	none (no result: PP5 primary, PP1 inh, IDE cell inh, SKKanGAS inh)
